Laboratory results: paper PMC4336329 (PLoS ONE, 2015)
Out of some 310,000 compounds screened, about 14,000 (4.5%) showed an effect of 50% or more. Effects have a minus sign here. The entries come from a sample that favours strong results as a whole.

molecular target: human ether-à-go-go-related gene (hERG) potassium channel (human, UniProt Q12809); assay: primary screen, population patch clamp on CHO cells stably expressing hERG; higher = less effect of the substance
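Further: peak tail current of the secondary pulse compared with the same well before compound.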

Chain of human ether-à-go-go-related gene (hERG) potassium channel (Q12809 whole entry, looked up): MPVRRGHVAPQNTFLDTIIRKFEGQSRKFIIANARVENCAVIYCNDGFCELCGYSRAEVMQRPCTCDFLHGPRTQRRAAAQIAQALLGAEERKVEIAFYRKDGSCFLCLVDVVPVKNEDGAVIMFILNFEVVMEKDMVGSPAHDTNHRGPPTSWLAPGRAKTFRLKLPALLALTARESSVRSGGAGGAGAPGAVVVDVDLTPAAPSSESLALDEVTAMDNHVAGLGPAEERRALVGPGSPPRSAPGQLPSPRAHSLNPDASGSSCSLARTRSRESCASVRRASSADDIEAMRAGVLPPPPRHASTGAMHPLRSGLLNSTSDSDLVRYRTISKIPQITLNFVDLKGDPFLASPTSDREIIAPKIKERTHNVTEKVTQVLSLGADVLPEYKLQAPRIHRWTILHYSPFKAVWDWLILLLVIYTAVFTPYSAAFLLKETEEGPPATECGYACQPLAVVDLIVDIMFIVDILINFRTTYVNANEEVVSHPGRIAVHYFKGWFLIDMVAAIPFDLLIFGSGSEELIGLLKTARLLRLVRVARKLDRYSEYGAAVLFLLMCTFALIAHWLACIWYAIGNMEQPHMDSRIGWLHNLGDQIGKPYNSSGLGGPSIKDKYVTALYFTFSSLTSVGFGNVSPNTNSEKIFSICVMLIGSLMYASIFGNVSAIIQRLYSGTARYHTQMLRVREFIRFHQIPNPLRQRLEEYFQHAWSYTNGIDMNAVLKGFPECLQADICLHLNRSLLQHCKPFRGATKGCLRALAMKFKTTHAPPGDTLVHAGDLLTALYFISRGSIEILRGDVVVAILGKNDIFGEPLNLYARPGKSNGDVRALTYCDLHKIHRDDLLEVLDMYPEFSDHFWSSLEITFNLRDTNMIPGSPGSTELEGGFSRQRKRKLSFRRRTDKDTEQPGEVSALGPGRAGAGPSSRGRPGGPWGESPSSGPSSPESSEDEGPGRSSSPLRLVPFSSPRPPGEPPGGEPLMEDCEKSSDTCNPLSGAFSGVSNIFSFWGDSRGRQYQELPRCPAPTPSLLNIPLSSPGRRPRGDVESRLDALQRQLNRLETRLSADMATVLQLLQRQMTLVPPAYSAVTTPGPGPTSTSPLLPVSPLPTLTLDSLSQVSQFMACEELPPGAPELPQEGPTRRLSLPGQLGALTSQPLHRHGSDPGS

| Structure (SMILES) | hERG current change (%, negative = inhibition) at 10uM [%] |
| --- | --- |
| COc1ccc(N2CCN(S(=O)(=O)c3ccc4c(c3)N(C(C)=O)CCO4)CC2)cc1 | -18.4 |
| O=C(c1cc(-c2ccco2)nc2ccccc12)N1CCN(Cc2ccccc2)CC1 | -42.8 |
| O=C(NCCCc1ccccc1)C1CCC(=O)N(CCc2ccc(Cl)cc2)C1 (stereo not drawn) | -79.8 |
| CCOc1cc(/C=N/N=C(N)N)ccc1OCc1ccc(Cl)cc1 | -19.9 |
| CN(C)c1ccc(NC(=S)c2ccc3ccccc3n2)cc1 | 12.2 |
| COc1ccc([C@H]2CC(=O)C=C(c3ccc4c(c3)OCO4)C2)cc1 | -22.9 |
| COS(=O)(=O)[O-].C[N+]1(C)CCC(=C(c2ccccc2)c2ccccc2)CC1 | -71 |
| COc1ccc(C(CNC(=O)c2cccc(NC(=O)c3cccs3)c2)N2CCCC2)cc1 (stereo not drawn) | -58.8 |
| Fc1cccc(CCNCc2ccccn2)c1 | -6.71 |
| CCOCCCn1c(SCC(=O)Nc2cc(OC)ccc2OC)nc2ccccc2c1=O | -55.7 |
| CCC(CC)C(=O)N1N=C(c2ccc(NS(C)(=O)=O)cc2)CC1c1ccccc1 (stereo not drawn) | -41.4 |
| CCN(CC)CCNC(=O)c1ccc(NC(=O)c2cc(-c3ccco3)nc3ccccc23)cc1 | -30.2 |
| O=C(CSc1n[nH]c(=O)n1-c1ccc2c(c1)OCCO2)Nc1ccccc1 | 13 |
| CCC(C)N(C(=O)C(F)(F)F)C(C(=O)NC1CCCCC1)c1ccncc1 (stereo not drawn) | 7.62 |
| COc1ccc2oc(C(=O)c3ccccc3)c(N)c2c1 | 4.76 |
| COc1cc(C)cc(CN2CCC(Cc3ccccc3)CC2)c1O | -52.2 |
| CCOC(=O)[C@H]1CCC[C@@H](NS(=O)(=O)c2ccc(NC(C)=O)cc2)C1 | 14.1 |
| CC1(C)COC(/C=C/c2ccc([N+](=O)[O-])cc2)=N1 | -26.1 |
| CCOC(=O)N1CCN(c2ccc(C(=O)CC)cc2F)CC1 | -9.37 |
| CC(=O)C1=C(C)NC(SCC(N)=O)=C(C#N)C1C (stereo not drawn) | 8.65 |
| COc1ccc(NC(=O)CN2CCN(CC#N)CC2)cc1 | -75.6 |
| CCOc1ccccc1NC(=O)C(Sc1ccccc1)c1ccccc1 (stereo not drawn) | 9.32 |
| c1ccc(CSc2nnc3ccc(-c4cccs4)nn23)nc1 | 3.64 |
| OCCC#Cc1ccc(CN2CCN(Cc3ccsc3)C(CCO)C2)cc1 (stereo not drawn) | -4.59 |
| CC1=NCCc2c1[nH]c1ccccc21 | -22.7 |
| O=C(NCc1ccccc1CN1CCCC1)c1cccc(S(=O)(=O)N2CCCC2)c1 | -55.1 |
| CN(C)S(=O)(=O)c1cccc(NC(=O)c2cc([N+](=O)[O-])ccc2N2CCCCC2)c1 | -53 |

| Structure (SMILES) | hERG current change (%, negative = inhibition) at 10uM [%] |
| --- | --- |
| Br.C1=C(c2ccccc2)N2CCN=C2S1 | -7.6 |
| CC(CCc1ccccc1)NC(=O)CCC1CCCC1 (stereo not drawn) | -24.5 |
| COc1ccc(C/C(N)=N/OC(=O)c2cccs2)cc1 | 12.8 |
| O=C(CSc1nnc(-c2ccco2)n1Cc1ccco1)Nc1ccccc1 | -70.7 |
| CCN(CC)c1ccc(CNCCc2ccccc2F)cc1.Cl | -5.46 |
| COc1ccc2nc(SCC(=O)NCCc3ccccc3)[nH]c2c1 | -21.6 |
| COc1ccc(S(=O)(=O)N2CCOCC2)cc1C(=O)NCC(c1ccco1)N1CCCC1 (stereo not drawn) | 3 |
| Cc1ccc(C(C)C)c(OCC(O)CN2CCOCC2)c1 (stereo not drawn) | -2.99 |
| CCCN(CC1CC1)CC(O)c1ccccc1.O=C(O)C(=O)O (stereo not drawn) | 4.51 |
| CCOC(=O)C1CCCN(C(=O)c2cc(Nc3ccc(OC)cc3)nc3ccccc23)C1 (stereo not drawn) | -15 |
| COc1ccc(-c2nnc(SCC(=O)NCc3cccs3)n2C)cc1 | -1.49 |
| CCOC(=O)c1ccc(NC(=O)COc2ccccc2CNCCO)cc1 | -24 |
| CCCCn1c(N)c(N(CC(C)C)C(=O)CN2C(=O)c3ccccc3C2=O)c(=O)[nH]c1=O | -7.79 |
| COc1ccc(CN(C(=O)CN2C(=O)c3ccccc3S2(=O)=O)C(C(=O)NCC2CCCO2)c2ccncc2)cc1 (stereo not drawn) | -10.3 |
| O=C(Nc1nnc(-c2ccc3c(c2)CCCC3)o1)C1CCCCC1 | 4.3 |
| COc1ccc(N(C)S(=O)(=O)c2ccc(Cl)c(C(=O)NCC(C)(C)N3CCOCC3)c2)cc1 | -41.5 |
| CC[n+]1ccccc1/C=C/Nc1ccccc1.[I-] | -44.7 |
| COc1ccc(CNC(=O)CN2CCN(c3ccccc3O)CC2)cc1OC | 12.6 |
| CCOc1ccc(CCNC(=O)COC(=O)C2CCN(c3ccc(C(F)(F)F)cn3)CC2)cc1OCC | -10.9 |
| CN(C)CCOc1ccccc1Cc1ccccc1.O=C(O)CC(O)(CC(=O)O)C(=O)O | -61.9 |
| O=C(C[n+]1ccc2ccccc2c1)c1cccc2ccccc12.[Br-] | -72.8 |
| COc1cc(/C=C(\C#N)C(=O)Nc2ccccc2)ccc1OCCN1CCOCC1 | -21.7 |
| c1ccc(NC2=NCCN2CCC2CCCC2)cc1 | -24 |
| COc1ccccc1-n1nnnc1SCc1cc2c(cc1Br)OCO2 | -9.95 |
| O=C(Nc1ccc(Cl)cc1)C1CCCN(C2=NS(=O)(=O)c3ccccc32)C1 (stereo not drawn) | -60 |
| Cc1ccccc1CN1CCC(n2nccc2NC(=O)c2cccnc2)CC1 | -14.6 |
| COc1cccc(N2CCN(Cc3nc4ccccc4c(=O)[nH]3)CC2)c1 | -18.9 |
